Assay results reported in PMC11006913.

Columns and labels:
Assay in all cases: PBM; 200 nM protein, PBS
Conditions in all cases: dsDNA, one strand shown
[1] = target: HESX1 (Homo sapiens, UniProt Q9UBX0 95-180, R165K)
[2] = target: SHOX (Homo sapiens, UniProt O15266 103-189)
[3] = target: ALX4 (Homo sapiens, UniProt Q9H161 200-286, Q225E)
[4] = target: HESX1 (Homo sapiens, UniProt Q9UBX0 95-180)
[5] = target: MSX2 (Homo sapiens, UniProt P35548 130-214, R199I)
[6] = target: ALX1 (Homo sapiens, UniProt Q15699 118-204, L144V)
Sequence of ALX1 (Homo sapiens, UniProt Q15699 118-204, L144V) (Q15699 118-204 L144V): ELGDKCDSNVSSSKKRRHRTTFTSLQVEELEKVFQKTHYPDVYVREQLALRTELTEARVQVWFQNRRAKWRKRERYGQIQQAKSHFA

[7] = target: ALX3 (Homo sapiens, UniProt O95076 139-225, N203Q)
Sequence of ALX3 (Homo sapiens, UniProt O95076 139-225, N203Q) (O95076 139-225 N203Q): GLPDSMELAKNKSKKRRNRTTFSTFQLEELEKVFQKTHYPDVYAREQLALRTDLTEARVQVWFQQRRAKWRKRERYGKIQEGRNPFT

[8] = target: SHOX (Homo sapiens, UniProt O15266 103-189, R173C)
Sequence of SHOX (Homo sapiens, UniProt O15266 103-189, R173C) (O15266 103-189 R173C): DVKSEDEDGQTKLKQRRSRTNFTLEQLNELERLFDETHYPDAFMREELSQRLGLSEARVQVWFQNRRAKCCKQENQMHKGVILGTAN

[9] = target: ALX1 (Homo sapiens, UniProt Q15699 118-204, L144R)
Sequence of ALX1 (Homo sapiens, UniProt Q15699 118-204, L144R) (Q15699 118-204 L144R): as the sequence (Q15699 118-204 L144V) above, with V27R counted along it

[10] = target: ALX3 (Homo sapiens, UniProt O95076 139-225)
Sequence of ALX3 (Homo sapiens, UniProt O95076 139-225) (O95076 139-225): as the sequence (O95076 139-225 N203Q) above, with Q65N counted along it

[11] = target: PROP1 (Homo sapiens, UniProt O75360 56-141)
Sequence of PROP1 (Homo sapiens, UniProt O75360 56-141) (O75360 56-141): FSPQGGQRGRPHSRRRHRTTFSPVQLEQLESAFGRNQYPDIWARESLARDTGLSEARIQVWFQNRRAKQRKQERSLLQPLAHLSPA

[12] = target: HESX1 (Homo sapiens, UniProt Q9UBX0 95-180, R109Q)
Sequence of HESX1 (Homo sapiens, UniProt Q9UBX0 95-180, R109Q) (Q9UBX0 95-180 R109Q): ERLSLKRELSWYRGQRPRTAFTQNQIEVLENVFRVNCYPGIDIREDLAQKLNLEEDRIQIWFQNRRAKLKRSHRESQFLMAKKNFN

[13] = target: PROP1 (Homo sapiens, UniProt O75360 56-141, R99H)
Sequence of PROP1 (Homo sapiens, UniProt O75360 56-141, R99H) (O75360 56-141 R99H): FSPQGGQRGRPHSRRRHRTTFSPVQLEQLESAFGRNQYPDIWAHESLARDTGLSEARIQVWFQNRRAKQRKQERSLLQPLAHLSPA

[14] = target: ALX3 (Homo sapiens, UniProt O95076 139-225, L168Q)
Sequence of ALX3 (Homo sapiens, UniProt O95076 139-225, L168Q) (O95076 139-225 L168Q): as the sequence (O95076 139-225 N203Q) above, with L30Q, Q65N counted along it

[15] = target: HESX1 (Homo sapiens, UniProt Q9UBX0 95-180, P111T)
Sequence of HESX1 (Homo sapiens, UniProt Q9UBX0 95-180, P111T) (Q9UBX0 95-180 P111T): as the sequence (Q9UBX0 95-180 R109Q) above, with Q15R, P17T counted along it

[16] = target: ALX3 (Homo sapiens, UniProt O95076 139-225, L168V)
Sequence of ALX3 (Homo sapiens, UniProt O95076 139-225, L168V) (O95076 139-225 L168V): as the sequence (O95076 139-225 N203Q) above, with L30V, Q65N counted along it

[17] = target: PROP1 (Homo sapiens, UniProt O75360 56-141, F88S)
Sequence of PROP1 (Homo sapiens, UniProt O75360 56-141, F88S) (O75360 56-141 F88S): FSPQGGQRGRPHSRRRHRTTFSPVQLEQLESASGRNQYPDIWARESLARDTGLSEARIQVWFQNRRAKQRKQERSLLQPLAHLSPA

[18] = target: HESX1 (Homo sapiens, UniProt Q9UBX0 95-180, F115L)
Sequence of HESX1 (Homo sapiens, UniProt Q9UBX0 95-180, F115L) (Q9UBX0 95-180 F115L): as the sequence (Q9UBX0 95-180 R109Q) above, with Q15R, F21L counted along it

[19] = target: ALX1 (Homo sapiens, UniProt Q15699 118-204)
Sequence of ALX1 (Homo sapiens, UniProt Q15699 118-204) (Q15699 118-204): as the sequence (Q15699 118-204 L144V) above, with V27L counted along it

[20] = target: ALX3 (Homo sapiens, UniProt O95076 139-225, N203S)
Sequence of ALX3 (Homo sapiens, UniProt O95076 139-225, N203S) (O95076 139-225 N203S): as the sequence (O95076 139-225 N203Q) above, with Q65S counted along it

Sequence of SHOX (Homo sapiens, UniProt O15266 103-189) (O15266 103-189): as the sequence (O15266 103-189 R173C) above, with C71R counted along it
Sequence of HESX1 (Homo sapiens, UniProt Q9UBX0 95-180, R165K) (Q9UBX0 95-180 R165K): as the sequence (Q9UBX0 95-180 R109Q) above, with Q15R, R71K counted along it
Sequence of HESX1 (Homo sapiens, UniProt Q9UBX0 95-180) (Q9UBX0 95-180): as the sequence (Q9UBX0 95-180 R109Q) above, with Q15R counted along it
Sequence of ALX4 (Q9H161 200-286 Q225E): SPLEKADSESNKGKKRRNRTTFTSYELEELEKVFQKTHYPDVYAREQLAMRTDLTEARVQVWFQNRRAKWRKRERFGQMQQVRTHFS
Sequence of MSX2 (P35548 130-214 R199I): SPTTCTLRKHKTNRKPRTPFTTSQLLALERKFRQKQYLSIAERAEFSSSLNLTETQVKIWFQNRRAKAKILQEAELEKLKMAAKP

Sequence: CAATTATG
- binding signal [1]: 12.7 upbm affinity estimate (log intensity, higher = more binding, comparable within an allelic series)
- binding signal [2]: 12.1 upbm affinity estimate (log intensity, higher = more binding, comparable within an allelic series)
- binding signal [3]: 13.1 upbm affinity estimate (log intensity, higher = more binding, comparable within an allelic series)
- binding signal [4]: 12.9 upbm affinity estimate (log intensity, higher = more binding, comparable within an allelic series)
- binding signal [5]: 12.8 upbm affinity estimate (log intensity, higher = more binding, comparable within an allelic series)
- binding signal [6]: 11.7 upbm affinity estimate (log intensity, higher = more binding, comparable within an allelic series)
- binding signal [7]: 8.45 upbm affinity estimate (log intensity, higher = more binding, comparable within an allelic series)
- binding signal [8]: 9.62 upbm affinity estimate (log intensity, higher = more binding, comparable within an allelic series)
- binding signal [9]: 11.4 upbm affinity estimate (log intensity, higher = more binding, comparable within an allelic series)
- binding signal [10]: 12.4 upbm affinity estimate (log intensity, higher = more binding, comparable within an allelic series)
- binding signal [11]: 11.5 upbm affinity estimate (log intensity, higher = more binding, comparable within an allelic series)
- binding signal [12]: 9.11 upbm affinity estimate (log intensity, higher = more binding, comparable within an allelic series)
- binding signal [13]: 11.5 upbm affinity estimate (log intensity, higher = more binding, comparable within an allelic series)
- binding signal [14]: 10.5 upbm affinity estimate (log intensity, higher = more binding, comparable within an allelic series)
- binding signal [15]: 11.2 upbm affinity estimate (log intensity, higher = more binding, comparable within an allelic series)
- binding signal [16]: 9.96 upbm affinity estimate (log intensity, higher = more binding, comparable within an allelic series)
- binding signal [17]: 7.66 upbm affinity estimate (log intensity, higher = more binding, comparable within an allelic series)
- binding signal [18]: 7.82 upbm affinity estimate (log intensity, higher = more binding, comparable within an allelic series)
- binding signal [19]: 12.3 upbm affinity estimate (log intensity, higher = more binding, comparable within an allelic series)
- binding signal [20]: 8.59 upbm affinity estimate (log intensity, higher = more binding, comparable within an allelic series)

Sequence: CCAGGTCC
- binding signal [1]: 6.37 upbm affinity estimate (log intensity, higher = more binding, comparable within an allelic series)
- binding signal [4]: 6.39 upbm affinity estimate (log intensity, higher = more binding, comparable within an allelic series)
- binding signal [11]: 6.63 upbm affinity estimate (log intensity, higher = more binding, comparable within an allelic series)
- binding signal [12]: 6.29 upbm affinity estimate (log intensity, higher = more binding, comparable within an allelic series)
- binding signal [13]: 6.65 upbm affinity estimate (log intensity, higher = more binding, comparable within an allelic series)
- binding signal [15]: 6.38 upbm affinity estimate (log intensity, higher = more binding, comparable within an allelic series)
- binding signal [17]: 6.38 upbm affinity estimate (log intensity, higher = more binding, comparable within an allelic series)
- binding signal [18]: 6.42 upbm affinity estimate (log intensity, higher = more binding, comparable within an allelic series)

Sequence: ACTAATTA
- binding signal [1]: 13.9 upbm affinity estimate (log intensity, higher = more binding, comparable within an allelic series)
- binding signal [2]: 13.2 upbm affinity estimate (log intensity, higher = more binding, comparable within an allelic series)
- binding signal [3]: 14.3 upbm affinity estimate (log intensity, higher = more binding, comparable within an allelic series)
- binding signal [4]: 13.5 upbm affinity estimate (log intensity, higher = more binding, comparable within an allelic series)
- binding signal [5]: 13.5 upbm affinity estimate (log intensity, higher = more binding, comparable within an allelic series)
- binding signal [6]: 12.4 upbm affinity estimate (log intensity, higher = more binding, comparable within an allelic series)
- binding signal [7]: 8.59 upbm affinity estimate (log intensity, higher = more binding, comparable within an allelic series)
- binding signal [8]: 10.6 upbm affinity estimate (log intensity, higher = more binding, comparable within an allelic series)
- binding signal [9]: 12 upbm affinity estimate (log intensity, higher = more binding, comparable within an allelic series)
- binding signal [10]: 12.9 upbm affinity estimate (log intensity, higher = more binding, comparable within an allelic series)
- binding signal [11]: 12.2 upbm affinity estimate (log intensity, higher = more binding, comparable within an allelic series)
- binding signal [12]: 10.5 upbm affinity estimate (log intensity, higher = more binding, comparable within an allelic series)
- binding signal [13]: 12.4 upbm affinity estimate (log intensity, higher = more binding, comparable within an allelic series)
- binding signal [14]: 11.5 upbm affinity estimate (log intensity, higher = more binding, comparable within an allelic series)
- binding signal [15]: 12.4 upbm affinity estimate (log intensity, higher = more binding, comparable within an allelic series)
- binding signal [16]: 11.2 upbm affinity estimate (log intensity, higher = more binding, comparable within an allelic series)
- binding signal [17]: 8.34 upbm affinity estimate (log intensity, higher = more binding, comparable within an allelic series)
- binding signal [18]: 8.35 upbm affinity estimate (log intensity, higher = more binding, comparable within an allelic series)
- binding signal [19]: 13 upbm affinity estimate (log intensity, higher = more binding, comparable within an allelic series)
- binding signal [20]: 8.73 upbm affinity estimate (log intensity, higher = more binding, comparable within an allelic series)

Sequence: ACCAATTA
- binding signal [1]: 13.7 upbm affinity estimate (log intensity, higher = more binding, comparable within an allelic series)
- binding signal [2]: 12.7 upbm affinity estimate (log intensity, higher = more binding, comparable within an allelic series)
- binding signal [3]: 13.8 upbm affinity estimate (log intensity, higher = more binding, comparable within an allelic series)
- binding signal [4]: 13.6 upbm affinity estimate (log intensity, higher = more binding, comparable within an allelic series)
- binding signal [5]: 13.4 upbm affinity estimate (log intensity, higher = more binding, comparable within an allelic series)
- binding signal [6]: 12.1 upbm affinity estimate (log intensity, higher = more binding, comparable within an allelic series)
- binding signal [7]: 8.43 upbm affinity estimate (log intensity, higher = more binding, comparable within an allelic series)
- binding signal [8]: 10.4 upbm affinity estimate (log intensity, higher = more binding, comparable within an allelic series)
- binding signal [9]: 11.7 upbm affinity estimate (log intensity, higher = more binding, comparable within an allelic series)
- binding signal [10]: 12.8 upbm affinity estimate (log intensity, higher = more binding, comparable within an allelic series)
- binding signal [11]: 12 upbm affinity estimate (log intensity, higher = more binding, comparable within an allelic series)
- binding signal [12]: 10.8 upbm affinity estimate (log intensity, higher = more binding, comparable within an allelic series)
- binding signal [13]: 12.3 upbm affinity estimate (log intensity, higher = more binding, comparable within an allelic series)
- binding signal [14]: 11.1 upbm affinity estimate (log intensity, higher = more binding, comparable within an allelic series)
- binding signal [15]: 12.3 upbm affinity estimate (log intensity, higher = more binding, comparable within an allelic series)
- binding signal [16]: 10.7 upbm affinity estimate (log intensity, higher = more binding, comparable within an allelic series)
- binding signal [17]: 7.81 upbm affinity estimate (log intensity, higher = more binding, comparable within an allelic series)
- binding signal [18]: 8.41 upbm affinity estimate (log intensity, higher = more binding, comparable within an allelic series)
- binding signal [19]: 12.7 upbm affinity estimate (log intensity, higher = more binding, comparable within an allelic series)
- binding signal [20]: 8.62 upbm affinity estimate (log intensity, higher = more binding, comparable within an allelic series)
